Experiments:
Test in all cases: DAPPL (digital affinity profiling via proximity ligation, sequencing); 10 mM Tris-HCl pH 7.5, 50 mM NaCl, 1 mM DTT, 4% glycerol, room temperature, 30 min; GST-TFs on glutathione beads, 16-mer random dsDNA library, 0.1% formaldehyde crosslink after washing; high values mean tight binding
[1] = target: T1, FEV (Homo sapiens, UniProt Q99581 1-238); details: protein: recombinant; tags: N-terminal GST; dsDNA, one strand shown
T1 sequence: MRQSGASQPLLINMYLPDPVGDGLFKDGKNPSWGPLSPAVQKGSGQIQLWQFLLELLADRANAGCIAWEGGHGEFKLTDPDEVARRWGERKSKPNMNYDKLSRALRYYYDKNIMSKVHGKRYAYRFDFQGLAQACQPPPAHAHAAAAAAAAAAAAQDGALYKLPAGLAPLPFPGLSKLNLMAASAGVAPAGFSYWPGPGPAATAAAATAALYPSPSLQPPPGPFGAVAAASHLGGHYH
Outline: (§1)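 Binding signal is given per hexamer as its read frequency for a factor divided by its frequency in the tag-only sample. GST-fused human transcription factors were expressed in yeast, captured on glutathione beads, barcoded with DNA and pooled with that sample, then incubated with 200 nmole of a 16-mer random double-stranded DNA library in Tris/NaCl/DTT/glycerol buffer for 30 min at room temperature. The pools were then washed, crosslinked, proximity-ligated, amplified by PCR and sequenced on an Illumina NextSeq500.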

[2] = target: ETV5 (Homo sapiens, UniProt P41161 1-510); details: protein: recombinant; tags: N-terminal GST; dsDNA, one strand shown
Outline: as §1

[3] = target: HSF1 (Homo sapiens, UniProt Q00613 1-529); details: protein: recombinant; tags: N-terminal GST; chain copies: 3; dsDNA, one strand shown
Outline: as §1

[4] = target: T2, SPIC (Homo sapiens, UniProt Q8N5J4 1-248); details: protein: recombinant; tags: N-terminal GST; dsDNA, one strand shown
T2 sequence: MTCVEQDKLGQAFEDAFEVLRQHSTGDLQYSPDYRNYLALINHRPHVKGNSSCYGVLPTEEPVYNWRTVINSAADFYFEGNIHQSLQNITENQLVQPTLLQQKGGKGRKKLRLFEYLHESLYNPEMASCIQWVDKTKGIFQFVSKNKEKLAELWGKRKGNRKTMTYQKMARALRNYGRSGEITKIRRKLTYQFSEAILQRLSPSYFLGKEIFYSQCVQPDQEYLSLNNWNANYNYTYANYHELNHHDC
Outline: as §1

[5] = target: ELF4 (Homo sapiens, UniProt Q99607 1-663); details: protein: recombinant; tags: N-terminal GST; dsDNA, one strand shown
Outline: as §1

[6] = target: T3, ELK4 (Homo sapiens, UniProt P28324-2 1-405); details: protein: recombinant; tags: N-terminal GST; dsDNA, one strand shown
T3 sequence: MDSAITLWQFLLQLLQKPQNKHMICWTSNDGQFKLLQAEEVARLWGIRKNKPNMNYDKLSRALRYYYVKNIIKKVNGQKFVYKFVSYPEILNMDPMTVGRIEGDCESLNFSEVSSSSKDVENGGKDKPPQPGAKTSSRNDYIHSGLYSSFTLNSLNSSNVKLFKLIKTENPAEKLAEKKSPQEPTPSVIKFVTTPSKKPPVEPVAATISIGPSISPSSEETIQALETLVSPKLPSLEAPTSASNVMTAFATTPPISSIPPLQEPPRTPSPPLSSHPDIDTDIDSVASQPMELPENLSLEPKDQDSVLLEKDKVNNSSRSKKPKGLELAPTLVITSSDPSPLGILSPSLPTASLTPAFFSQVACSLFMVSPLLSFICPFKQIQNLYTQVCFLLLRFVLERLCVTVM
Outline: as §1

[7] = target: T4, ETV2 (Homo sapiens, UniProt O00321 1-342); details: protein: recombinant; tags: N-terminal GST; dsDNA, one strand shown
T4 sequence: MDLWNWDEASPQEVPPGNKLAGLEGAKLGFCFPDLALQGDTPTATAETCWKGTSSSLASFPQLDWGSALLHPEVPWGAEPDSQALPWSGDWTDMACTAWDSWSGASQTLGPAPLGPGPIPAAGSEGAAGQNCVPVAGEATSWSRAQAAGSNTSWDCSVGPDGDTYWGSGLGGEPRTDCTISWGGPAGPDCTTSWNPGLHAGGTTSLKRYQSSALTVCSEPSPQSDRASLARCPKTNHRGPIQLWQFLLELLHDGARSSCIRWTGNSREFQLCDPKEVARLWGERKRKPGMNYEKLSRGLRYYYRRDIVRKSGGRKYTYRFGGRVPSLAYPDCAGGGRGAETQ
Outline: as §1

[8] = target: T5, ELF3 (Homo sapiens, UniProt P78545 1-371); details: protein: recombinant; tags: N-terminal GST; dsDNA, one strand shown
T5 sequence: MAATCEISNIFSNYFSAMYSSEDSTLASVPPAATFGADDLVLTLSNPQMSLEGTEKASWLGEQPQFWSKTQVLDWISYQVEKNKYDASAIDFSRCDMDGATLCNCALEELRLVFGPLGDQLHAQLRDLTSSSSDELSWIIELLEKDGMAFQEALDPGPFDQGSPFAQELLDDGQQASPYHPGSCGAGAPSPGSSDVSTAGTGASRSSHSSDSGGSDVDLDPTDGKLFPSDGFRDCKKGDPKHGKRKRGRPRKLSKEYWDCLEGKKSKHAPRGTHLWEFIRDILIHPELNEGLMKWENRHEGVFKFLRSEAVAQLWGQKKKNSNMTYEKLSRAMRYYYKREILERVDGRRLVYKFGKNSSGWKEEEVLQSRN
Outline: as §1

[9] = target: CRX (Homo sapiens, UniProt O43186 1-299); details: protein: recombinant; tags: N-terminal GST; dsDNA, one strand shown
Outline: as §1

[10] = target: ETV1 (Homo sapiens, UniProt P50549 1-477); details: protein: recombinant; tags: N-terminal GST; dsDNA, one strand shown
Outline: as §1

[11] = target: T6, ERF (Homo sapiens, UniProt P50548 1-548); details: protein: recombinant; tags: N-terminal GST; dsDNA, one strand shown
T6 sequence: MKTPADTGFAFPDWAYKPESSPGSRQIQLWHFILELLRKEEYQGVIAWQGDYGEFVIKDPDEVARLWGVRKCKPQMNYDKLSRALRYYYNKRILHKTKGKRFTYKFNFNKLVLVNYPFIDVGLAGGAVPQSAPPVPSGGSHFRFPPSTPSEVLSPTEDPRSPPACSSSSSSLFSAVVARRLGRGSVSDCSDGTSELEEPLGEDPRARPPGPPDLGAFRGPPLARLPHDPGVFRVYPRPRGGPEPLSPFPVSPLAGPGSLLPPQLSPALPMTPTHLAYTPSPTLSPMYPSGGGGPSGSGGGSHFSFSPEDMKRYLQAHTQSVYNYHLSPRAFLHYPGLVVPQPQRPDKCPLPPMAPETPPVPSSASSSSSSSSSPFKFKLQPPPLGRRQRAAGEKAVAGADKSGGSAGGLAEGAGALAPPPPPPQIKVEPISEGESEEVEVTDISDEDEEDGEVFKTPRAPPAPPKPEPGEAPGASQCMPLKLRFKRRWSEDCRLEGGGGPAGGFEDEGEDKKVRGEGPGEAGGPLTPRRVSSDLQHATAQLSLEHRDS
Outline: as §1

[12] = target: T7, ETV3L (Homo sapiens, UniProt Q6ZN32 1-361); details: protein: recombinant; tags: N-terminal GST; dsDNA, one strand shown
T7 sequence: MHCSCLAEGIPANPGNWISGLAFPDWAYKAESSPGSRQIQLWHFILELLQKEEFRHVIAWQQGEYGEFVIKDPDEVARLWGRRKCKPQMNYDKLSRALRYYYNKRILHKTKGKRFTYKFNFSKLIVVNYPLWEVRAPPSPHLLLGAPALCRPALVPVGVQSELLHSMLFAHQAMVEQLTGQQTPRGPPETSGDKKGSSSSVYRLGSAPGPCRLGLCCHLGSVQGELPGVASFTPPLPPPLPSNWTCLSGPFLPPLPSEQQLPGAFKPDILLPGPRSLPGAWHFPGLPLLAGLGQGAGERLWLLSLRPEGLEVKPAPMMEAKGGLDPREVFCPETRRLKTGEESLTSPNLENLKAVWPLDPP
Outline: as §1

[13] = target: T8, ETS2 (Homo sapiens, UniProt P15036 1-469); details: protein: recombinant; tags: N-terminal GST; dsDNA, one strand shown
T8 sequence: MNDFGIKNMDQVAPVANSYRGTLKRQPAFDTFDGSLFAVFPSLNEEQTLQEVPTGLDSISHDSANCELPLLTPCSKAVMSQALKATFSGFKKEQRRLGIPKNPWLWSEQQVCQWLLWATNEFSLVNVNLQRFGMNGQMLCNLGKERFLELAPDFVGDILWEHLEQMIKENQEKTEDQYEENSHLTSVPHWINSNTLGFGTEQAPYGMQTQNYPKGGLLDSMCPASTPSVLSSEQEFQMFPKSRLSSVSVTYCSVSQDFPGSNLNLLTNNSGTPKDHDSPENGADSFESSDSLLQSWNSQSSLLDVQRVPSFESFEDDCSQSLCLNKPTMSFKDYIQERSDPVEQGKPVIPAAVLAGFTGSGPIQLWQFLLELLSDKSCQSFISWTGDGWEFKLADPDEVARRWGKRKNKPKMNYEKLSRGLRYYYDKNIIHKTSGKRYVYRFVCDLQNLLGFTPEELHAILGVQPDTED
Outline: as §1

[14] = target: T9, SPDEF (Homo sapiens, UniProt O95238 1-335); details: protein: recombinant; tags: N-terminal GST; dsDNA, one strand shown
T9 sequence: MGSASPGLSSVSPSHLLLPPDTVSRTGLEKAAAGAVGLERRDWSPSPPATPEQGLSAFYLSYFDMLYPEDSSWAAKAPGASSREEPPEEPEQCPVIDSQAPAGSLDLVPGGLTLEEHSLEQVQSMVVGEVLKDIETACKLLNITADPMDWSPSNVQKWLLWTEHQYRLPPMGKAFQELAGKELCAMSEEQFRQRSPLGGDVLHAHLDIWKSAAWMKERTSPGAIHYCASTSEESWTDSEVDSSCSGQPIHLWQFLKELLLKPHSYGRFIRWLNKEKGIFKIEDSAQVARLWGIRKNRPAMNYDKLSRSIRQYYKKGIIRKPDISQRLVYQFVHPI
Outline: as §1

[15] = target: T10, ETV7 (Homo sapiens, UniProt Q9Y603 1-341); details: protein: recombinant; tags: N-terminal GST; dsDNA, one strand shown
T10 sequence: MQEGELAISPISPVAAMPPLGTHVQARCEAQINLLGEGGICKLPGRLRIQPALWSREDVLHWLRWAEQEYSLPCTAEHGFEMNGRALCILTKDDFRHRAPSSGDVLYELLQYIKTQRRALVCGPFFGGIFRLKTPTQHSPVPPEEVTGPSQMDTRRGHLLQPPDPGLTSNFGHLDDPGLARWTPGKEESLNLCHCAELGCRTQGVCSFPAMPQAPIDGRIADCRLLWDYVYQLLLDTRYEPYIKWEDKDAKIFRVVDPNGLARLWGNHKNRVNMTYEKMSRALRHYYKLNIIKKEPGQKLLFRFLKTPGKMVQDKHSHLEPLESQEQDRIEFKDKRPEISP
Outline: as §1

[16] = target: T11, ELF5 (Homo sapiens, UniProt Q9UKW6-2 1-255); details: protein: recombinant; tags: N-terminal GST; dsDNA, one strand shown
T11 sequence: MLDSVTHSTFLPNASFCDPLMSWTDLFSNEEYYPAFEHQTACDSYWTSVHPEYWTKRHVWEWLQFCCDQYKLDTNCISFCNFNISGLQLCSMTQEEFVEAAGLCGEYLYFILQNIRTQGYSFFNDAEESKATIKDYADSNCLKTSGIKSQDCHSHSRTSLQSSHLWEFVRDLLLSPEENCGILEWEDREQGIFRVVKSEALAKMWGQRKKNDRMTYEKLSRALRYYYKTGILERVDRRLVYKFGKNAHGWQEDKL
Outline: as §1

[17] = target: T12, ETV3 (Homo sapiens, UniProt P41162-2 1-143); details: protein: recombinant; tags: N-terminal GST; dsDNA, one strand shown
T12 sequence: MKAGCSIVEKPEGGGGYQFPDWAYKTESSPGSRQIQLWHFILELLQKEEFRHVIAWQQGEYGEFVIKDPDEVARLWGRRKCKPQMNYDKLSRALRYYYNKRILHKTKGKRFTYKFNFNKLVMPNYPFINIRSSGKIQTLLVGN
Outline: as §1

[18] = target: ETV6 (Homo sapiens, UniProt P41212 1-452); details: protein: recombinant; tags: N-terminal GST; dsDNA, one strand shown
Outline: as §1

Sequence of ETV6 (P41212 whole entry): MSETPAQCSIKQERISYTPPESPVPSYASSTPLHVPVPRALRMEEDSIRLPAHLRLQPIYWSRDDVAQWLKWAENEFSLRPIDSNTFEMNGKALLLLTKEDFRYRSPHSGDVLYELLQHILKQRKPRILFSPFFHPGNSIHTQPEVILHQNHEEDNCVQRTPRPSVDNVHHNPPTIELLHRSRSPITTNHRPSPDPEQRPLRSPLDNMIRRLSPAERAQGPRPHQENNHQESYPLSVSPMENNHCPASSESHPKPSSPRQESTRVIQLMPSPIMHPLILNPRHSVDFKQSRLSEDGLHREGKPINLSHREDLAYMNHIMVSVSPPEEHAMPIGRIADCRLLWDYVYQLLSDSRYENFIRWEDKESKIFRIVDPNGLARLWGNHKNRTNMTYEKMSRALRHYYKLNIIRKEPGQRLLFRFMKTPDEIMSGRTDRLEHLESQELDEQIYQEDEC
Sequence of ETV5 (P41161 whole entry): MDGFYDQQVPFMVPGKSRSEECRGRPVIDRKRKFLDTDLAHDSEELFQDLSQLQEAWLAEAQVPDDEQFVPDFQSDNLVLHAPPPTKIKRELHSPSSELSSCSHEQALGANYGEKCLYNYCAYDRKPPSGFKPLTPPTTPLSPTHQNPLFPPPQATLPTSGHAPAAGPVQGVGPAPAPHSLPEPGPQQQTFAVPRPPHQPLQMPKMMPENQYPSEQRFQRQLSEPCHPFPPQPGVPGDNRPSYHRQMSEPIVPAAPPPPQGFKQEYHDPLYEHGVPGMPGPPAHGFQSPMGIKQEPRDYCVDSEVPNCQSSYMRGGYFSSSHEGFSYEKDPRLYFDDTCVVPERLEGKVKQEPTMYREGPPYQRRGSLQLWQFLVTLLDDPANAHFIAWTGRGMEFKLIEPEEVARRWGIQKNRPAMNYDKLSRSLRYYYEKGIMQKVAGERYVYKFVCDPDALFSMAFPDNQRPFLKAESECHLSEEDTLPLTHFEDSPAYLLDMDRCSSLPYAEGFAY
Sequence of ELF4 (Q99607 whole entry): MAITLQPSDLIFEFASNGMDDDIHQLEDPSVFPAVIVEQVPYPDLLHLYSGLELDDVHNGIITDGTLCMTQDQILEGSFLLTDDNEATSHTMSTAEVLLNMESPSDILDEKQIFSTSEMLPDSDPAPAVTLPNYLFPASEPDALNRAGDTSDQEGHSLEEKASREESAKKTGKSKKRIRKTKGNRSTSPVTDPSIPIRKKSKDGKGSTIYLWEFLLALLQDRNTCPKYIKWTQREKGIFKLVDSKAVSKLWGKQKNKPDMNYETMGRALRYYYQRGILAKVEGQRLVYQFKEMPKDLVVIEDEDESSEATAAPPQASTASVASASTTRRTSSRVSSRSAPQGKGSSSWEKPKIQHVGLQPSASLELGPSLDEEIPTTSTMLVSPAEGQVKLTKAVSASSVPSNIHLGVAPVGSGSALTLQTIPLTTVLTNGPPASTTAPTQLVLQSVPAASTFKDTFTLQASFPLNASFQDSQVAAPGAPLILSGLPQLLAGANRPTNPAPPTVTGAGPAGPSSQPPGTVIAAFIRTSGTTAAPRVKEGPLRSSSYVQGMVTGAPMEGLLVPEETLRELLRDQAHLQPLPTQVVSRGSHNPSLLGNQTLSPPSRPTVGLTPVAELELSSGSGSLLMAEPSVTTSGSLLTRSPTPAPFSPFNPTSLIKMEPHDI
Sequence of HSF1 (Q00613 whole entry): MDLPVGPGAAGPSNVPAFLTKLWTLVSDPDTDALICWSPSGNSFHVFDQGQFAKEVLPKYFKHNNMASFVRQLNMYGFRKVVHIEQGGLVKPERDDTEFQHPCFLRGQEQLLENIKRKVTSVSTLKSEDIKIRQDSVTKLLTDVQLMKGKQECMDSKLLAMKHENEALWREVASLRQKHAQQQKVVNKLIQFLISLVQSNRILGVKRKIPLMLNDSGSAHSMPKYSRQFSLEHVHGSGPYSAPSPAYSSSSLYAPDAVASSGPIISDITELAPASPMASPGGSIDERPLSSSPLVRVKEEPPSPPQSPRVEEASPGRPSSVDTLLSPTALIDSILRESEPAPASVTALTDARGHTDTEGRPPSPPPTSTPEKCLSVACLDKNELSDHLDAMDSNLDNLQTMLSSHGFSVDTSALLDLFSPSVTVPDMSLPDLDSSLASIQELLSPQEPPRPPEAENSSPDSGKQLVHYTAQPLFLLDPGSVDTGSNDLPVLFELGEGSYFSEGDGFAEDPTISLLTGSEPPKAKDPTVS
Sequence of ETV1 (P50549 whole entry): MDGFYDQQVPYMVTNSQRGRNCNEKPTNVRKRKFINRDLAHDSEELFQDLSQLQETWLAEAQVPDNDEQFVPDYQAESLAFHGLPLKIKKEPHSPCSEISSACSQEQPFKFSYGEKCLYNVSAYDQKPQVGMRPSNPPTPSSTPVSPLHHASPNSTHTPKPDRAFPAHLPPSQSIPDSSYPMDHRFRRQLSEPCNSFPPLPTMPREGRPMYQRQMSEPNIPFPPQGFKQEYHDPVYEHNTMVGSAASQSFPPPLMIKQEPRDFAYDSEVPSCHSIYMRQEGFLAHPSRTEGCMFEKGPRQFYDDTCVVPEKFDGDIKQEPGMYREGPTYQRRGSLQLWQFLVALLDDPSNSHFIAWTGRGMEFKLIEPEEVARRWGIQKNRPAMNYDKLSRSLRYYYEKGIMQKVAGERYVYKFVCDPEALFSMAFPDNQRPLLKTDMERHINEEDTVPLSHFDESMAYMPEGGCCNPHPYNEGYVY
Sequence of CRX (O43186 whole entry): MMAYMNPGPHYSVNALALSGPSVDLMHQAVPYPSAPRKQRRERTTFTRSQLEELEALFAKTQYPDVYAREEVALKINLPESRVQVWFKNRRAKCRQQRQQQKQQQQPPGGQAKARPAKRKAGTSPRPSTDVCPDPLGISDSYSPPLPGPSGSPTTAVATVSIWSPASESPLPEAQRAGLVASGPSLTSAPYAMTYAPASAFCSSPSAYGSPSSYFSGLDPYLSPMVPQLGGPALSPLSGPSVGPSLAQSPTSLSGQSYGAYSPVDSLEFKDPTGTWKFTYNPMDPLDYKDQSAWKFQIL

In the case of ATTCAT, the binding signal [1] is reported as 1.11 fold enrichment (6-mer frequency, TF over GST control), the binding signal [2] is reported as 1.21 fold enrichment (6-mer frequency, TF over GST control) and the binding signal [3] is reported as 1.12 fold enrichment (6-mer frequency, TF over GST control). The binding signal [4] was 1.24 fold enrichment (6-mer frequency, TF over GST control), the binding signal [5] was 1.17 fold enrichment (6-mer frequency, TF over GST control) and the binding signal [6] was 1.18 fold enrichment (6-mer frequency, TF over GST control). The binding signal [7] was 1.15 fold enrichment (6-mer frequency, TF over GST control), the binding signal [8] was 1.22 fold enrichment (6-mer frequency, TF over GST control) and the binding signal [9] was 1.16 fold enrichment (6-mer frequency, TF over GST control). The binding signal [10] was 1.18 fold enrichment (6-mer frequency, TF over GST control), the binding signal [11] was 1.14 fold enrichment (6-mer frequency, TF over GST control) and the binding signal [12] was 1.27 fold enrichment (6-mer frequency, TF over GST control). The binding signal [13] was 1.13 fold enrichment (6-mer frequency, TF over GST control), the binding signal [14] was 1.07 fold enrichment (6-mer frequency, TF over GST control) and the binding signal [15] was 1.18 fold enrichment (6-mer frequency, TF over GST control). For the same sequence, the binding signal [16] was 1.1 fold enrichment (6-mer frequency, TF over GST control), the binding signal [17] was 1.19 fold enrichment (6-mer frequency, TF over GST control) and the binding signal [18] was 1.11 fold enrichment (6-mer frequency, TF over GST control).
